# Assay results: paper PMC11062922 (Nature Chemical Biology, 2023)
# Where two headings read alike, the source gives them in different places.
# How the values were obtained:
# Set-up in all cases: species or system human, MV4-11 + K-562 + COLO205 + SK-N-BE2 + OVCAR-8
# CLK4 = details: read-out: apparent Kd, n = 1
# ILK = details: read-out: apparent Kd; compound concentrations: 100 nM and 1000 nM (sheet 'Samples'), CATDS: 0.22050260792915999; n = 1
# IRAK3 = details: read-out: apparent Kd; compound concentrations: 100 nM and 1000 nM (sheet 'Samples'), CATDS: 0.257263100547858; n = 1
# RET = details: read-out: apparent Kd; compound concentrations: 100 nM and 1000 nM (sheet 'Samples'), CATDS: 0.29305960370360601; n = 1
# CSNK1D = details: read-out: apparent Kd, n = 1
# CSNK1E = details: read-out: apparent Kd, n = 1
# MAPK10 = details: read-out: apparent Kd; compound concentrations: 100 nM and 1000 nM (sheet 'Samples'), CATDS: 0.138963906660688; n = 1
# MAPK9 = details: read-out: apparent Kd, n = 1
# NQO2 = details: read-out: apparent Kd; compound concentrations: 100 nM and 1000 nM (sheet 'Samples'), CATDS: 0.189684513322773; n = 1
# PIK3CD = details: read-out: apparent Kd; compound concentrations: 100 nM and 1000 nM (sheet 'Samples'), CATDS: 0.41134743817449698; n = 1
# CSNK2A2 = details: read-out: apparent Kd, compound concentrations: 100 nM and 1000 nM (sheet 'Samples'), n = 1
# PDXK = details: read-out: apparent Kd; compound concentrations: 100 nM and 1000 nM (sheet 'Samples'), CATDS: 0.33190254365372501; n = 1
# CSNK1A1 = details: read-out: apparent Kd, n = 1
# MAPK11 = details: read-out: apparent Kd; compound concentrations:100 nM and 1000 nM (sheet 'Samples'); n = 1
# MAPK14 = details: read-out: apparent Kd, n = 1
# NLK = details: read-out: apparent Kd; compound concentrations:100 nM and 1000 nM (sheet 'Samples'); n = 1
# PKN3 = details: read-out: apparent Kd; compound concentrations:100 nM and 1000 nM (sheet 'Samples'); n = 1
# CSNK2A1;CSNK2A3 = details: read-out: apparent Kd; compound concentrations: 100 nM and 1000 nM (sheet 'Samples'), CATDS: 0.28521766566088902; n = 1
# DYRK1A = details: read-out: apparent Kd, n = 1
# MAPKAPK2 = details: read-out: apparent Kd; compound concentrations: 100 nM and 1000 nM (sheet 'Samples'), CATDS: 0.22954264686774201; n = 1
# CLK1 = details: read-out: apparent Kd, n = 1
# GSK3B = details: read-out: apparent Kd; compound concentrations:100 nM and 1000 nM (sheet 'Samples'); n = 1
# GAK = details: read-out: apparent Kd; compound concentrations: 100 nM and 1000 nM (sheet 'Samples'), CATDS: 0.13551111713290001; n = 1
# MAPK8 = details: read-out: apparent Kd; compound concentrations: 100 nM and 1000 nM (sheet 'Samples'), CATDS: 0.168882234188796; n = 1
# TTK = details: read-out: apparent Kd; compound concentrations: 100 nM and 1000 nM (sheet 'Samples'), CATDS: 0.53372982121950996; n = 1
# [1] = compound concentrations:100 nM and 1000 nM (sheet 'Samples')
smiles,measurement,setting,value
COc1cc(/C=N/Nc2ncnc3c2cnn3C(C)C)ccc1O [GW644007X],potency estimated from few doses,"CLK4; compound concentrations: 100 nM and 1000 nM (sheet 'Samples'), CATDS: 0.240063768784822",1750 nM
same,potency estimated from few doses,ILK,2110 nM
same,potency estimated from few doses,IRAK3,1520 nM
same,potency estimated from few doses,RET,1190 nM
CCCCc1nn2ncccc2c1-c1ccnc(NC2CC2)n1 [GW684374X],potency estimated from few doses,"CSNK1D; compound concentrations: 100 nM and 1000 nM (sheet 'Samples'), CATDS: 0.183460166751924",702 nM
same,potency estimated from few doses,"CSNK1E; compound concentrations: 100 nM and 1000 nM (sheet 'Samples'), CATDS: 0.13214440190412699",1590 nM
same,potency estimated from few doses,MAPK10,1370 nM
same,potency estimated from few doses,"MAPK9; compound concentrations: 100 nM and 1000 nM (sheet 'Samples'), CATDS: 0.12372123914536701",1960 nM
same,potency estimated from few doses,NQO2,655 nM
same,potency estimated from few doses,PIK3CD,178 nM
Nc1ncnc2[nH]c(-c3ccccc3)nc12 [AH5015_KCGS],potency estimated from few doses,"CLK4; compound concentrations: 100 nM and 1000 nM (sheet 'Samples'), CATDS: 0.40901388179724202",1090 nM
same,potency estimated from few doses,CSNK2A2; CATDS: 0.28231341025767498,2320 nM
same,potency estimated from few doses,PDXK,1610 nM
Fc1ccc(-c2ncn(C3CCNCC3)c2-c2ccnc(Oc3ccccc3)n2)cc1 [SB-239272],potency estimated from few doses,CSNK1A1; [1],1380 nM
same,potency estimated from few doses,CSNK1D; [1],88.7 nM
same,potency estimated from few doses,CSNK1E; [1],191 nM
same,potency estimated from few doses,MAPK11,45.4 nM
same,potency estimated from few doses,MAPK14; [1],12.5 nM
same,potency estimated from few doses,MAPK9; [1],1110 nM
same,potency estimated from few doses,NLK,1500 nM
same,potency estimated from few doses,PKN3,2090 nM
N=C1N=C(N)S/C1=C\c1ccc2ncccc2c1 [RO4509407-000],potency estimated from few doses,"CLK4; compound concentrations: 100 nM and 1000 nM (sheet 'Samples'), CATDS: 0.20208548416979799",1310 nM
same,potency estimated from few doses,CSNK2A1;CSNK2A3,612 nM
same,potency estimated from few doses,CSNK2A2; CATDS: 0.32436684951211903,488 nM
same,potency estimated from few doses,"DYRK1A; compound concentrations: 100 nM and 1000 nM (sheet 'Samples'), CATDS: 0.224085831089785",1010 nM
Fc1ccc(-c2ncn(CCCNCc3ccccc3)c2-c2ccncc2)cc1 [SB-210486],potency estimated from few doses,"CSNK1A1; compound concentrations: 100 nM and 1000 nM (sheet 'Samples'), CATDS: 0.128304526213217",1360 nM
same,potency estimated from few doses,"CSNK1D; compound concentrations: 100 nM and 1000 nM (sheet 'Samples'), CATDS: 0.26868989903925999",280 nM
same,potency estimated from few doses,"CSNK1E; compound concentrations: 100 nM and 1000 nM (sheet 'Samples'), CATDS: 0.162916255761588",716 nM
same,potency estimated from few doses,"MAPK14; compound concentrations: 100 nM and 1000 nM (sheet 'Samples'), CATDS: 0.19130895998185199",509 nM
same,potency estimated from few doses,"MAPK9; compound concentrations: 100 nM and 1000 nM (sheet 'Samples'), CATDS: 0.114122400306413",2070 nM
same,potency estimated from few doses,MAPKAPK2,363 nM
O=c1[nH]cc(-c2ccc(O)cc2)c2sc(-c3ccncc3)cc12 [GSK1033723A],potency estimated from few doses,CLK1; [1],471 nM
same,potency estimated from few doses,CLK4; [1],148 nM
same,potency estimated from few doses,DYRK1A; [1],1550 nM
same,potency estimated from few doses,GSK3B,1220 nM
CNc1nc(Nc2ccc(C(=O)N3CCOCC3)cc2OC)nc2[nH]cc(Cl)c12 [JH-II-127],potency estimated from few doses,"CLK1; compound concentrations: 100 nM and 1000 nM (sheet 'Samples'), CATDS: 0.13184639507044499",1090 nM
same,potency estimated from few doses,"CLK4; compound concentrations: 100 nM and 1000 nM (sheet 'Samples'), CATDS: 0.153440234991533",722 nM
same,potency estimated from few doses,GAK,1000 nM
same,potency estimated from few doses,MAPK8,575 nM
same,potency estimated from few doses,"MAPK9; compound concentrations: 100 nM and 1000 nM (sheet 'Samples'), CATDS: 0.14872410543912701",781 nM
same,potency estimated from few doses,TTK,76.1 nM
